{
  "source": "paper PMC7862700",
  "about": "“An all-to-all approach to the identification of sequence-specific readers for epigenetic DNA modifications on cytosine”",
  "data": [
    {"target": "SPI1 (Homo sapiens, UniProt P17947 1-270)", "test": "DAPPL (digital affinity profiling via proximity ligation, sequencing); 10 mM Tris-HCl pH 7.5, 50 mM NaCl, 1 mM DTT, 4% glycerol, room temperature, 30 min; GST-TFs on glutathione beads, 16-mer random dsDNA library, 0.1% formaldehyde crosslink after washing; high values mean tight binding", "conditions": "protein: recombinant; tags: N-terminal GST; dsDNA, one strand shown", "procedure,_shortened": "(§1)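 Sequencing on an Illumina NextSeq500 followed washing, crosslinking with 0.1% formaldehyde, proximity ligation (BsaI/T4 ligase, 1 h, 37 °C) and PCR amplification of pools that had been incubated for 30 min at room temperature with 200 nmole of a random double-stranded 16-mer DNA library in Tris/NaCl/DTT/glycerol buffer. Each pool held DNA-barcoded human transcription factors, expressed in yeast as GST fusions and captured on glutathione beads, plus a tag-only sample. Binding signal is a hexamer's read frequency for a factor divided by its frequency in the tag-only sample.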", "values": [
      {"sequence": "GCTGAA", "binding signal": "1.06 fold enrichment (6-mer frequency, TF over GST control)"},
      {"sequence": "TCACAA", "binding signal": "1.06 fold enrichment (6-mer frequency, TF over GST control)"},
      {"sequence": "GCGCCT", "binding signal": "1.12 fold enrichment (6-mer frequency, TF over GST control)"},
      {"sequence": "CTGGAC", "binding signal": "1.08 fold enrichment (6-mer frequency, TF over GST control)"},
      {"sequence": "GTATAC", "binding signal": "1.18 fold enrichment (6-mer frequency, TF over GST control)"},
      {"sequence": "TATTTC", "binding signal": "2.02 fold enrichment (6-mer frequency, TF over GST control)"},
      {"sequence": "CCGAAA", "binding signal": "1.21 fold enrichment (6-mer frequency, TF over GST control)"},
      {"sequence": "ACCTTG", "binding signal": "1.17 fold enrichment (6-mer frequency, TF over GST control)"},
      {"sequence": "CAACAC", "binding signal": "1.06 fold enrichment (6-mer frequency, TF over GST control)"},
      {"sequence": "GTATAA", "binding signal": "1.12 fold enrichment (6-mer frequency, TF over GST control)"},
      {"sequence": "TCGATG", "binding signal": "1.17 fold enrichment (6-mer frequency, TF over GST control)"},
      {"sequence": "GGCCTA", "binding signal": "1.03 fold enrichment (6-mer frequency, TF over GST control)"},
      {"sequence": "AAGCAC", "binding signal": "1.18 fold enrichment (6-mer frequency, TF over GST control)"},
      {"sequence": "CGATCG", "binding signal": "1.02 fold enrichment (6-mer frequency, TF over GST control)"},
      {"sequence": "ACTCGC", "binding signal": "1.15 fold enrichment (6-mer frequency, TF over GST control)"},
      {"sequence": "CTGTCC", "binding signal": "1.25 fold enrichment (6-mer frequency, TF over GST control)"},
      {"sequence": "TTAGCG", "binding signal": "1 fold enrichment (6-mer frequency, TF over GST control)"},
      {"sequence": "TAATGA", "binding signal": "1.22 fold enrichment (6-mer frequency, TF over GST control)"},
      {"sequence": "GGTAAT", "binding signal": "1.04 fold enrichment (6-mer frequency, TF over GST control)"},
      {"sequence": "TATCGC", "binding signal": "1.08 fold enrichment (6-mer frequency, TF over GST control)"},
      {"sequence": "TGCGCA", "binding signal": "1.08 fold enrichment (6-mer frequency, TF over GST control)"},
      {"sequence": "CCGGGT", "binding signal": "1.01 fold enrichment (6-mer frequency, TF over GST control)"},
      {"sequence": "TCTATG", "binding signal": "1.09 fold enrichment (6-mer frequency, TF over GST control)"},
      {"sequence": "ATTGCT", "binding signal": "1.1 fold enrichment (6-mer frequency, TF over GST control)"},
      {"sequence": "ATGTGC", "binding signal": "1.06 fold enrichment (6-mer frequency, TF over GST control)"},
      {"sequence": "TTTCCT", "binding signal": "2.33 fold enrichment (6-mer frequency, TF over GST control)"},
      {"sequence": "GCTCTG", "binding signal": "1.11 fold enrichment (6-mer frequency, TF over GST control)"},
      {"sequence": "ATAGCT", "binding signal": "1.17 fold enrichment (6-mer frequency, TF over GST control)"},
      {"sequence": "CCCTGT", "binding signal": "1.07 fold enrichment (6-mer frequency, TF over GST control)"},
      {"sequence": "AATCAG", "binding signal": "1.04 fold enrichment (6-mer frequency, TF over GST control)"},
      {"sequence": "CGAAGC", "binding signal": "1.2 fold enrichment (6-mer frequency, TF over GST control)"},
      {"sequence": "CCGCGT", "binding signal": "1.12 fold enrichment (6-mer frequency, TF over GST control)"}
    ]},
    {"target": "SPIB (Homo sapiens, UniProt Q01892 1-262)", "sequence (Q01892 whole entry)": "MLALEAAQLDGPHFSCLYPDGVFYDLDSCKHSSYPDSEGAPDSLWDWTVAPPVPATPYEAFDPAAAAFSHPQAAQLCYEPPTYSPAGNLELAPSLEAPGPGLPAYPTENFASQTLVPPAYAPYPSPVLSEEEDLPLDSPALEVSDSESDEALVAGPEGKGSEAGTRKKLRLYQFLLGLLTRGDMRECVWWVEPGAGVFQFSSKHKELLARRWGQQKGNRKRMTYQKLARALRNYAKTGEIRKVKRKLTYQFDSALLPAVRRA", "test": "DAPPL (digital affinity profiling via proximity ligation, sequencing); 10 mM Tris-HCl pH 7.5, 50 mM NaCl, 1 mM DTT, 4% glycerol, room temperature, 30 min; GST-TFs on glutathione beads, 16-mer random dsDNA library, 0.1% formaldehyde crosslink after washing; high values mean tight binding", "conditions": "protein: recombinant; tags: N-terminal GST; dsDNA, one strand shown", "procedure,_shortened": "as §1", "values": [
      {"sequence": "GTGCTC", "binding signal": "1.3 fold enrichment (6-mer frequency, TF over GST control)"},
      {"sequence": "CTTGAA", "binding signal": "1.17 fold enrichment (6-mer frequency, TF over GST control)"},
      {"sequence": "GATTTG", "binding signal": "1.12 fold enrichment (6-mer frequency, TF over GST control)"},
      {"sequence": "GCGTTC", "binding signal": "1.12 fold enrichment (6-mer frequency, TF over GST control)"},
      {"sequence": "TCTGTG", "binding signal": "1.14 fold enrichment (6-mer frequency, TF over GST control)"},
      {"sequence": "GAAGTA", "binding signal": "1.95 fold enrichment (6-mer frequency, TF over GST control)"},
      {"sequence": "TACGGA", "binding signal": "1.48 fold enrichment (6-mer frequency, TF over GST control)"},
      {"sequence": "ACACAC", "binding signal": "1.19 fold enrichment (6-mer frequency, TF over GST control)"},
      {"sequence": "GCTGAA", "binding signal": "1.11 fold enrichment (6-mer frequency, TF over GST control)"},
      {"sequence": "TCACAA", "binding signal": "1.13 fold enrichment (6-mer frequency, TF over GST control)"},
      {"sequence": "GCGCCT", "binding signal": "1.16 fold enrichment (6-mer frequency, TF over GST control)"},
      {"sequence": "CTGGAC", "binding signal": "1.05 fold enrichment (6-mer frequency, TF over GST control)"},
      {"sequence": "GTATAC", "binding signal": "1.27 fold enrichment (6-mer frequency, TF over GST control)"},
      {"sequence": "TATTTC", "binding signal": "2.19 fold enrichment (6-mer frequency, TF over GST control)"},
      {"sequence": "CCGAAA", "binding signal": "1.26 fold enrichment (6-mer frequency, TF over GST control)"},
      {"sequence": "ACCTTG", "binding signal": "1.18 fold enrichment (6-mer frequency, TF over GST control)"},
      {"sequence": "CAACAC", "binding signal": "1.06 fold enrichment (6-mer frequency, TF over GST control)"},
      {"sequence": "GTATAA", "binding signal": "1.19 fold enrichment (6-mer frequency, TF over GST control)"},
      {"sequence": "TCGATG", "binding signal": "1.06 fold enrichment (6-mer frequency, TF over GST control)"},
      {"sequence": "GGCCTA", "binding signal": "1.04 fold enrichment (6-mer frequency, TF over GST control)"},
      {"sequence": "AAGCAC", "binding signal": "1.18 fold enrichment (6-mer frequency, TF over GST control)"},
      {"sequence": "CGATCG", "binding signal": "1.03 fold enrichment (6-mer frequency, TF over GST control)"},
      {"sequence": "ACTCGC", "binding signal": "1.12 fold enrichment (6-mer frequency, TF over GST control)"},
      {"sequence": "CTGTCC", "binding signal": "1.27 fold enrichment (6-mer frequency, TF over GST control)"},
      {"sequence": "TTAGCG", "binding signal": "1.13 fold enrichment (6-mer frequency, TF over GST control)"},
      {"sequence": "TAATGA", "binding signal": "1.16 fold enrichment (6-mer frequency, TF over GST control)"},
      {"sequence": "GGTAAT", "binding signal": "1.11 fold enrichment (6-mer frequency, TF over GST control)"},
      {"sequence": "TATCGC", "binding signal": "1.16 fold enrichment (6-mer frequency, TF over GST control)"},
      {"sequence": "TGCGCA", "binding signal": "1.02 fold enrichment (6-mer frequency, TF over GST control)"},
      {"sequence": "CCGGGT", "binding signal": "1.16 fold enrichment (6-mer frequency, TF over GST control)"},
      {"sequence": "TCTATG", "binding signal": "1.12 fold enrichment (6-mer frequency, TF over GST control)"},
      {"sequence": "ATTGCT", "binding signal": "1.3 fold enrichment (6-mer frequency, TF over GST control)"},
      {"sequence": "ATGTGC", "binding signal": "1.15 fold enrichment (6-mer frequency, TF over GST control)"},
      {"sequence": "TTTCCT", "binding signal": "2.52 fold enrichment (6-mer frequency, TF over GST control)"},
      {"sequence": "GCTCTG", "binding signal": "1.1 fold enrichment (6-mer frequency, TF over GST control)"},
      {"sequence": "ATAGCT", "binding signal": "1.09 fold enrichment (6-mer frequency, TF over GST control)"},
      {"sequence": "CCCTGT", "binding signal": "1.12 fold enrichment (6-mer frequency, TF over GST control)"},
      {"sequence": "AATCAG", "binding signal": "1.19 fold enrichment (6-mer frequency, TF over GST control)"},
      {"sequence": "CGAAGC", "binding signal": "1.22 fold enrichment (6-mer frequency, TF over GST control)"},
      {"sequence": "CCGCGT", "binding signal": "1.16 fold enrichment (6-mer frequency, TF over GST control)"}
    ]},
    {"target": "T1, ELK3 (Homo sapiens, UniProt P41970 1-407)", "T1 sequence": "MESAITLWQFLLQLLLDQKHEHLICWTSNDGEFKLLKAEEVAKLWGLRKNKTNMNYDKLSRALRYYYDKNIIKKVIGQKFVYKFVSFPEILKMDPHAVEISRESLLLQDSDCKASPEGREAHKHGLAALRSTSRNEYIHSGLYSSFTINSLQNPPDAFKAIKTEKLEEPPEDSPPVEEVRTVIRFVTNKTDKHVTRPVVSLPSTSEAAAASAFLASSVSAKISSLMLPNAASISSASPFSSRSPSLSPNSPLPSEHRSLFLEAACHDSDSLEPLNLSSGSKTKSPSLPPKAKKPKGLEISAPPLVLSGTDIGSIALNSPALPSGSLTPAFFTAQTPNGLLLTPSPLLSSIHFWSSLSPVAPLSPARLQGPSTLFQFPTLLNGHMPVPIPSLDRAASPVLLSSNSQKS", "test": "DAPPL (digital affinity profiling via proximity ligation, sequencing); 10 mM Tris-HCl pH 7.5, 50 mM NaCl, 1 mM DTT, 4% glycerol, room temperature, 30 min; GST-TFs on glutathione beads, 16-mer random dsDNA library, 0.1% formaldehyde crosslink after washing; high values mean tight binding", "conditions": "protein: recombinant; tags: N-terminal GST; dsDNA, one strand shown", "procedure,_shortened": "as §1", "values": [
      {"sequence": "GCGTTC", "binding signal": "1.13 fold enrichment (6-mer frequency, TF over GST control)"},
      {"sequence": "GAAGTA", "binding signal": "2.1 fold enrichment (6-mer frequency, TF over GST control)"},
      {"sequence": "TACGGA", "binding signal": "1.43 fold enrichment (6-mer frequency, TF over GST control)"},
      {"sequence": "ACACAC", "binding signal": "1.12 fold enrichment (6-mer frequency, TF over GST control)"},
      {"sequence": "TCACAA", "binding signal": "1.17 fold enrichment (6-mer frequency, TF over GST control)"},
      {"sequence": "GCGCCT", "binding signal": "1.05 fold enrichment (6-mer frequency, TF over GST control)"},
      {"sequence": "GTATAC", "binding signal": "1.28 fold enrichment (6-mer frequency, TF over GST control)"},
      {"sequence": "TATTTC", "binding signal": "2.21 fold enrichment (6-mer frequency, TF over GST control)"},
      {"sequence": "ACCTTG", "binding signal": "1.38 fold enrichment (6-mer frequency, TF over GST control)"},
      {"sequence": "GGCCTA", "binding signal": "1.1 fold enrichment (6-mer frequency, TF over GST control)"},
      {"sequence": "AAGCAC", "binding signal": "1.31 fold enrichment (6-mer frequency, TF over GST control)"},
      {"sequence": "CTGTCC", "binding signal": "1.1 fold enrichment (6-mer frequency, TF over GST control)"},
      {"sequence": "TAATGA", "binding signal": "1.21 fold enrichment (6-mer frequency, TF over GST control)"},
      {"sequence": "ATTGCT", "binding signal": "1.22 fold enrichment (6-mer frequency, TF over GST control)"},
      {"sequence": "ATGTGC", "binding signal": "1.09 fold enrichment (6-mer frequency, TF over GST control)"},
      {"sequence": "TTTCCT", "binding signal": "2.53 fold enrichment (6-mer frequency, TF over GST control)"},
      {"sequence": "CGAAGC", "binding signal": "1.49 fold enrichment (6-mer frequency, TF over GST control)"}
    ]}
  ]
}
